Data published in PubChem BioAssay AID1851 (National Center for Advancing Translational Sciences (NCATS), 2009).
Screen size: about 16,000 compounds; about 5,100 (32%) were called active. Inconclusive results (about 25%) are left out. The call rests on the fitted dose curve; in most records, active means well fitted curve in the direction sought with a large enough effect; inconclusive means small, poorly fitted or top-dose-only effect, or effect the other way; inactive means no such curve, though single readings can be large or run the other way. The list shows a part of the results.

Biological target: Cytochrome P450 3A4 (Homo sapiens) (UniProt P08684)
Sequence (P08684 whole entry, looked up): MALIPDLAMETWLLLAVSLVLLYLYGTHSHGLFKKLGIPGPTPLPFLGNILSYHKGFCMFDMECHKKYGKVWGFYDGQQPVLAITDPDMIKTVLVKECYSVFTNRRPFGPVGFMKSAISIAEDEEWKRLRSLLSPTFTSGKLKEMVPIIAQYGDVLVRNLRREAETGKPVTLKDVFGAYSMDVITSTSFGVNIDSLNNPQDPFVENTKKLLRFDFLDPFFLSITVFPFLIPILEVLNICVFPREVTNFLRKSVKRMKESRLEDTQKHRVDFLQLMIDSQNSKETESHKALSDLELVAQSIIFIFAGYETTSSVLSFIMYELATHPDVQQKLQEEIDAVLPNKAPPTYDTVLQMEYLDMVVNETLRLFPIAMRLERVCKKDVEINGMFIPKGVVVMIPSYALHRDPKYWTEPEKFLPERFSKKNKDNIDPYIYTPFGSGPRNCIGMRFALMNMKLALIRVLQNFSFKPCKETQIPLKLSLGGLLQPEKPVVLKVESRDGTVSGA
Test: Cytochrome panel assay with activity outcomes
Settings: recombinant CYP, pro-luciferin dealkylation, luminescence, p450-cyp3a4; series mostly up to 57.1 µM; activity, negative = inhibition: at the top concentration
On the % scale 0 is the no-effect control and ±100 the full control effect.

activity, negative = inhibition, inactive:
O=c1c(Cc2ccccc2)c(O)nc2n1CCS2 -2.9% [at 2.29 µM]
Cc1c(NC(C)C)c(=O)n(-c2ccccc2)n1C -9.46% [at 25.6 µM]
O=C(CSCc1ccccc1)Nc1ccc(S(=O)(=O)N2CCOCC2)cc1 -15.3% [at 11.4 µM]
COc1cccc(/C=N/n2nnc3c(cnn3-c3ccccc3)c2=O)c1 22%
CS(=O)(=O)N1CCC2(CC1)CN(c1ccncc1)C2 -5.09%
C=CCn1c(=O)c(C(=O)NCCN(CC)CC)c(O)c2ccccc21 -20.6%
O=C(/C=C/c1ccccc1)NNC(=O)c1cccnc1 -12% [at 2.29 µM]
COC(=O)Nc1nc2ccc(C(=O)c3ccccc3)cc2[nH]1 -1.41% [at 25.6 µM]
O=C(c1ccncc1)N1CCC2(CC1)CN(c1ccccc1)C2 -28.5%
CNC(=O)c1nnn(Cc2ccccc2)c1NC(=O)C(F)(F)F 11.1%
O=C1C(Cc2ccccc2)C(c2ccccc2)N1c1ccccc1 (stereo not drawn) -10.8%
COCC(=O)Nc1ccc(-c2cn3cccnc3n2)cc1 -9.62%
O=C(O)c1cc(=O)c2ccc(Cl)cc2[nH]1 -8.53%
CCCS(=O)(=O)N1CCCC(C(=O)NCCN(C)Cc2ccccc2)C1 (stereo not drawn) 12.8% [at 2.29 µM]
O=c1c2c(-c3cccs3)csc2ncn1-c1ccc(Br)cc1 -3.71% [at 2.29 µM]
CN(C)C(=O)c1ccc(-c2cc(Nc3ccccc3)ncn2)cc1 11.3%
O=C(O)/C(=C/c1c(C(=O)O)[nH]c2cc(Cl)cc(Cl)c12)c1ccccc1 -1.29%
COC(=O)c1[nH]c2ccc(Br)cc2c1NC(=O)CN1CCCc2ccccc21 -23.9% [at 2.29 µM]
Clc1ccc(/C=N/c2c(-c3ccc(Cl)cc3)nc3n2CCS3)cc1 -12.1% [at 2.29 µM]
CCOC(=O)c1c(NC(=O)/C=C/c2ccc3c(c2)OCO3)sc(C)c1C 18%
COC(=O)c1ccc(NC(C)=O)o1 -12.1%
OC[C@@H]1O[C@H](O)[C@@H](Cl)[C@H](O)[C@@H]1O 0.669%
Cc1noc(C)c1C(=O)OCC(=O)NC(c1ccccc1)c1ccccc1 -8.57% [at 2.29 µM]
O=C(O)CSSCC(=O)O -6.12% [at 11.4 µM]
CSc1cc(C)nc(NC(C)=O)n1 -0.518%
COCc1c(C(N)=O)nnn1-c1nonc1N 3.21%

AC50, inactive:
COc1ccc(NC(=O)N2CCC3(CC2)CCN(C(=O)c2ccco2)CC3)cc1
CCNc1ncc2nc(-c3ccc(Cl)cc3)c(=O)n(C[C@H]3CCCO3)c2n1

AC50, active:
Cc1ccc(N(CCC#N)C(=O)CSc2ccc3c(c2)OCCO3)cc1 15.8 µM
C=CC[C@@H]1C=C[C@H](Oc2ccc(C)cc2)[C@H](COC(=O)NCc2cccc3ccccc23)O1 3.16 µM
O=c1c(-c2nc3ccccc3s2)cccn1Cc1ccc(Cl)cc1 14.1 µM
Cc1ccc(CN2CC34C=CC(O3)C(C(=O)NCc3ccco3)C4C2=O)cc1 (stereo not drawn) 8.91 µM
COc1ccccc1C(=O)N/C(=C/c1ccc(Br)cc1)C(=O)NCC(=O)O 8.91 µM
Cc1ccc(C)c(NC(=O)C2(C)CC3c4ccccc4C2c2ccccc23)c1 (stereo not drawn) 2.24 µM
CN(CCO)c1nc(N)c2c(N)nc3c(c2c1C#N)CC(=O)N3C1CCCC1 10 µM
COc1cccc(-c2ccc3ncnc(N4CCOCC4)c3c2)c1 10 µM
COc1ccc(/C=N/Nc2snc(SC)c2C#N)cc1OC 8.91 µM
COCCn1c(=O)c(CCc2ccccc2)nc2cnc(Oc3ccc(OC)cc3)nc21 3.16 µM
COc1ccc(C)cc1NC(=O)CN1CCN(S(=O)(=O)c2ccc(F)cc2)CC1 7.94 µM
COc1ccccc1CNc1cc(-c2cccnc2)ncn1 0.631 µM
COCCNC(=O)CCCCCn1c(=S)[nH]c2ccccc2c1=O 8.91 µM
COc1ccc(NC(=O)CCNS(=O)(=O)c2ccc3c(c2)CCC(=O)N3)cc1 15.8 µM
COC(=O)C1(Cc2ccccc2)C2c3cc(C(=O)N4CCCC4)n(Cc4ccc(OC(F)(F)F)cc4)c3CC2CN1C(=O)c1ccccc1 (stereo not drawn) 3.16 µM
C/C(=N\Nc1ccc([N+](=O)[O-])cc1)c1cccc(N)c1 3.55 µM
COc1cc(-n2ccnc2SC)c(Cl)cc1Cl 14.1 µM
COc1ccc(C(NC(=O)c2ccc(-c3ccccc3)cc2)c2ccccc2)cc1 (stereo not drawn) 0.0355 µM
CCOc1ccc(-c2cc(CCCC(=O)NCCc3ccc(OC)c(OC)c3OC)no2)cc1 7.08 µM
O=C(Cc1ccccc1)NC(NC(=S)Nc1cc(Cl)ccc1Cl)C(Cl)(Cl)Cl (stereo not drawn) 4.47 µM
